Binding signal data for two sequences are collected here from paper PMC7862700, “An all-to-all approach to the identification of sequence-specific readers for epigenetic DNA modifications on cytosine”.

What all share (test): DAPPL (digital affinity profiling via proximity ligation, sequencing); 10 mM Tris-HCl pH 7.5, 50 mM NaCl, 1 mM DTT, 4% glycerol, room temperature, 30 min; GST-TFs on glutathione beads, 16-mer random dsDNA library, 0.1% formaldehyde crosslink after washing; high values mean tight binding
One test deals with T1, ELK1 (Homo sapiens, UniProt P19419 1-428).
T1 sequence: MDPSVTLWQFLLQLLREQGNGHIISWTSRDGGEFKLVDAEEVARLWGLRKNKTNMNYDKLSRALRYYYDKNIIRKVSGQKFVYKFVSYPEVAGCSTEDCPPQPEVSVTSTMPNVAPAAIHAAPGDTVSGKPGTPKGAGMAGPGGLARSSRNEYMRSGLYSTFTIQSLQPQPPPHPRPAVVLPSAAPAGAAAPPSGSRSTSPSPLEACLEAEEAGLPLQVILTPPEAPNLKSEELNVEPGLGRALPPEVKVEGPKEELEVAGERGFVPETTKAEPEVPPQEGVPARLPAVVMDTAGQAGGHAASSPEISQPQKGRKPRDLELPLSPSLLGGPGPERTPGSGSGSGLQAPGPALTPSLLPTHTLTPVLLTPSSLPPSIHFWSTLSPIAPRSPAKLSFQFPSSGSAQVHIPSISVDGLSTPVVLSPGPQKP
As to conditions: protein: recombinant; tags: N-terminal GST; dsDNA, one strand shown. The essentials: (§1)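 Human transcription factors carrying a GST fusion were produced in yeast, bound to glutathione beads, tagged with DNA barcodes and pooled together with a tag-only sample. Each pool was held with 200 nmole of a random double-stranded 16-mer DNA library in Tris/NaCl/DTT/glycerol buffer for 30 min at room temperature, then washed, crosslinked in 0.1% formaldehyde, proximity-ligated with BsaI/T4 ligase (1 h, 37 °C), PCR-amplified and sequenced on an Illumina NextSeq500. Binding signal is the read frequency of each hexamer for a given factor divided by its frequency in the tag-only sample.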

The target in another test is T2, GABPA (Homo sapiens, UniProt Q06546 1-454).
T2 sequence: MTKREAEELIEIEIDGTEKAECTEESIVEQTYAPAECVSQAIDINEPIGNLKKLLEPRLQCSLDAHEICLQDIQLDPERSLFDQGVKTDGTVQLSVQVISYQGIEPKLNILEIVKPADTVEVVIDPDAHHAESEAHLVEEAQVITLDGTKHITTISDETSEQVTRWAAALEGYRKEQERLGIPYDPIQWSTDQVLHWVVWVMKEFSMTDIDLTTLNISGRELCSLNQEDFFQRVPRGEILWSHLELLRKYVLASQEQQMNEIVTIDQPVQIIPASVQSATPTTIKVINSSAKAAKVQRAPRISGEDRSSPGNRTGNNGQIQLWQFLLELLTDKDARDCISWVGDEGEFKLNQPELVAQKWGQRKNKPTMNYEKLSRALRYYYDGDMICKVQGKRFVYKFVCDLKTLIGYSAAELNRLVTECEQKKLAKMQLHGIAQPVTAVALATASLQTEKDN
The note with it: protein: recombinant; tags: N-terminal GST; dsDNA, one strand shown. In outline:
as §1

The target in another test is ELF1 (Homo sapiens, UniProt P32519 1-619). The note with it: protein: recombinant; tags: N-terminal GST; dsDNA, one strand shown. The essentials:
as §1

The target of another test is HSF1 (Homo sapiens, UniProt Q00613 1-529). As to conditions: protein: recombinant; tags: N-terminal GST; chain copies: 3; dsDNA, one strand shown. In outline: as §1
In another test the target is T3, ELK4 (Homo sapiens, UniProt P28324-2 1-405).
T3 sequence: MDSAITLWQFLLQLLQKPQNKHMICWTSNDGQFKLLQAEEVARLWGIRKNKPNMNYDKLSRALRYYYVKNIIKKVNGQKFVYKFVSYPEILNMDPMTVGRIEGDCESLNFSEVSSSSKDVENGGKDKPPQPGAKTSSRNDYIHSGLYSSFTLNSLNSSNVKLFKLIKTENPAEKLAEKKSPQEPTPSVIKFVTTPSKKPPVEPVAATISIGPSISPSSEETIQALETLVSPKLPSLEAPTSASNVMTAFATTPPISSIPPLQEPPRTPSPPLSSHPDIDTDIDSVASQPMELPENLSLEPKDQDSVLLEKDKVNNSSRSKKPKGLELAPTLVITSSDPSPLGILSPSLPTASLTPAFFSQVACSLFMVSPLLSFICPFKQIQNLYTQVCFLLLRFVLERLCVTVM
As to conditions: protein: recombinant; tags: N-terminal GST; dsDNA, one strand shown. The essentials:
as §1

In a further test the target is CRX (Homo sapiens, UniProt O43186 1-299). The note with it: protein: recombinant; tags: N-terminal GST; dsDNA, one strand shown. In outline: as §1
The target in the next test is ETV1 (Homo sapiens, UniProt P50549 1-477). As to conditions: protein: recombinant; tags: N-terminal GST; dsDNA, one strand shown. The essentials: as §1
Another test concerns the target T4, ETV3L (Homo sapiens, UniProt Q6ZN32 1-361).
T4 sequence: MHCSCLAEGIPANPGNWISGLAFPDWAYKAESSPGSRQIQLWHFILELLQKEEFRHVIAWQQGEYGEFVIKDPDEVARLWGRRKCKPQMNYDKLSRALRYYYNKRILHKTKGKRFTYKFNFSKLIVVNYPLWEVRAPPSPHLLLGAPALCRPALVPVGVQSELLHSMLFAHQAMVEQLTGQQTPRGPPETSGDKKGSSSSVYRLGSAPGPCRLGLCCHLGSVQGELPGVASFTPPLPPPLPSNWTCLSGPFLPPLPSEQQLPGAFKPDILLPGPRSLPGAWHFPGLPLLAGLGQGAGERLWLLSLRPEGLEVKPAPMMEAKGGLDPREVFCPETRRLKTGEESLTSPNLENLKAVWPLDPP
As to conditions: protein: recombinant; tags: N-terminal GST; dsDNA, one strand shown. The essentials: as §1

A further test addresses T5, SPDEF (Homo sapiens, UniProt O95238 1-335).
T5 sequence: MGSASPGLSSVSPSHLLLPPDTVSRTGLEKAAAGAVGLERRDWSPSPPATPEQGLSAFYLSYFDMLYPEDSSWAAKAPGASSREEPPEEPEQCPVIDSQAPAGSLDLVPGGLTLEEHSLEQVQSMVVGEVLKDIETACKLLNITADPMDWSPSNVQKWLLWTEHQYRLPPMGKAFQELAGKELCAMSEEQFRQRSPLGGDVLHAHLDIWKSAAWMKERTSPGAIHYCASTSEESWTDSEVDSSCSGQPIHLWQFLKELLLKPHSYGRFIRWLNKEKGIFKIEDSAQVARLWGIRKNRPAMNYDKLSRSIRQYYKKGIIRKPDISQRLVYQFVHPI
The note with it: protein: recombinant; tags: N-terminal GST; dsDNA, one strand shown. In outline: as §1

A further test has as its target T6, ETV3 (Homo sapiens, UniProt P41162-2 1-143).
T6 sequence: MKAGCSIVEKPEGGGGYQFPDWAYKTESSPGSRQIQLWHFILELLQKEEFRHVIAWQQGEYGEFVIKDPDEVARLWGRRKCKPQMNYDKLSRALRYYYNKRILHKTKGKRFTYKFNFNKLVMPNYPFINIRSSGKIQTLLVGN
As to conditions: protein: recombinant; tags: N-terminal GST; dsDNA, one strand shown. In outline:
as §1

For a further test, the target named is ETV6 (Homo sapiens, UniProt P41212 1-452). As to conditions: protein: recombinant; tags: N-terminal GST; dsDNA, one strand shown. In outline: as §1
The next test has as its target ELF4 (Homo sapiens, UniProt Q99607 1-663). As to conditions: protein: recombinant; tags: N-terminal GST; dsDNA, one strand shown. In outline: as §1
In another test the target is T7, ERF (Homo sapiens, UniProt P50548 1-548).
T7 sequence: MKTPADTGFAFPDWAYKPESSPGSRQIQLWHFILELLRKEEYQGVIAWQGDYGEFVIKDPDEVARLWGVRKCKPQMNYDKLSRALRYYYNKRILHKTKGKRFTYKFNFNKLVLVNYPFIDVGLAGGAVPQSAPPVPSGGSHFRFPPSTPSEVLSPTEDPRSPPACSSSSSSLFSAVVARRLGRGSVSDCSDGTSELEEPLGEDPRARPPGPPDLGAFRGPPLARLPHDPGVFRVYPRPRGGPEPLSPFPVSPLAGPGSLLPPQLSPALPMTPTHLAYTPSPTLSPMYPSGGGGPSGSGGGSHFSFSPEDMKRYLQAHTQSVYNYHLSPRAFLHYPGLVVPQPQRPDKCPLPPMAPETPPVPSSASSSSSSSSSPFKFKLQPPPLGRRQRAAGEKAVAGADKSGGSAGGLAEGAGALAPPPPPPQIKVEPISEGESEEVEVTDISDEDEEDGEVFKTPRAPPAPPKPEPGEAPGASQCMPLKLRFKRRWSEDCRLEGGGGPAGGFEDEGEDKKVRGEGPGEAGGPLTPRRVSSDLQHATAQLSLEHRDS
The note with it: protein: recombinant; tags: N-terminal GST; dsDNA, one strand shown. In outline: as §1

A further test has as its target T8, ETV7 (Homo sapiens, UniProt Q9Y603 1-341).
T8 sequence: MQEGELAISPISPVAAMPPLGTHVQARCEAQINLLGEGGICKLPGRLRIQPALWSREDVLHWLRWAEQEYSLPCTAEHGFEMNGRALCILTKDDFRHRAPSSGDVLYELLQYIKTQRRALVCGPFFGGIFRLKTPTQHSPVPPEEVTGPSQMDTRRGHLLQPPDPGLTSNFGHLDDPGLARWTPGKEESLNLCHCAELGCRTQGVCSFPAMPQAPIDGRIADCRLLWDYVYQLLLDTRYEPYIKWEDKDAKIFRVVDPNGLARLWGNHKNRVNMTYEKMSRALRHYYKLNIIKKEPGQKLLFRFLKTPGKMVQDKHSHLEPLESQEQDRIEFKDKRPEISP
The note with it: protein: recombinant; tags: N-terminal GST; dsDNA, one strand shown. The essentials: as §1

Sequence of HSF1 (Q00613 whole entry): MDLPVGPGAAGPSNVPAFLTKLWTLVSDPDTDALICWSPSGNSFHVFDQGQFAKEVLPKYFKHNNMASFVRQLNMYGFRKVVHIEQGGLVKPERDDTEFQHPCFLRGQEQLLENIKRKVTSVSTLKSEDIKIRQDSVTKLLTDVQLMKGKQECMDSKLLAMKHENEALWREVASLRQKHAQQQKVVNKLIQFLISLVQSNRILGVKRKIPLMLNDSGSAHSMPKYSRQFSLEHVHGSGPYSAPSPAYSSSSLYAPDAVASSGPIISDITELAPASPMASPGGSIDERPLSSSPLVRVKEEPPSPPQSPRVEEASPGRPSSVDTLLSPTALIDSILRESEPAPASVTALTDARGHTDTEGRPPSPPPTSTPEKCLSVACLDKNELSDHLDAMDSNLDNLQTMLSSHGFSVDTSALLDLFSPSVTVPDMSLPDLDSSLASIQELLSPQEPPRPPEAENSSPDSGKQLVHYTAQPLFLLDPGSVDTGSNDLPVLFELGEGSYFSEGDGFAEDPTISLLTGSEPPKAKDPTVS
Sequence of ELF1 (P32519 whole entry): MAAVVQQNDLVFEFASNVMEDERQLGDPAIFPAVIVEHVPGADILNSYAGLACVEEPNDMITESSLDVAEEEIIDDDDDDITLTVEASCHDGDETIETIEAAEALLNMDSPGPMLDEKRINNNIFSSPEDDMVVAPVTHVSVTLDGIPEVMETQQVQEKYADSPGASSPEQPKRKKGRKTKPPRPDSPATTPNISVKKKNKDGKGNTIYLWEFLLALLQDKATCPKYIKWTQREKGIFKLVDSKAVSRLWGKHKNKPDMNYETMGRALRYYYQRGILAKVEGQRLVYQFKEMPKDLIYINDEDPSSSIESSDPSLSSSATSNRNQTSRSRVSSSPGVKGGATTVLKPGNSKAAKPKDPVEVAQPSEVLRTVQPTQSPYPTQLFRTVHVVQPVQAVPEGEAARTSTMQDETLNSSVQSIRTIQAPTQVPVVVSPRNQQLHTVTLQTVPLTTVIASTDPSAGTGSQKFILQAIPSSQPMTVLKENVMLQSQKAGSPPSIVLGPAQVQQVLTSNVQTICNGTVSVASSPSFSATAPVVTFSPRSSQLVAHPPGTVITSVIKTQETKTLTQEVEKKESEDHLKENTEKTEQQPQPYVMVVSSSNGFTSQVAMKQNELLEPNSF
Sequence of ELF4 (Q99607 whole entry): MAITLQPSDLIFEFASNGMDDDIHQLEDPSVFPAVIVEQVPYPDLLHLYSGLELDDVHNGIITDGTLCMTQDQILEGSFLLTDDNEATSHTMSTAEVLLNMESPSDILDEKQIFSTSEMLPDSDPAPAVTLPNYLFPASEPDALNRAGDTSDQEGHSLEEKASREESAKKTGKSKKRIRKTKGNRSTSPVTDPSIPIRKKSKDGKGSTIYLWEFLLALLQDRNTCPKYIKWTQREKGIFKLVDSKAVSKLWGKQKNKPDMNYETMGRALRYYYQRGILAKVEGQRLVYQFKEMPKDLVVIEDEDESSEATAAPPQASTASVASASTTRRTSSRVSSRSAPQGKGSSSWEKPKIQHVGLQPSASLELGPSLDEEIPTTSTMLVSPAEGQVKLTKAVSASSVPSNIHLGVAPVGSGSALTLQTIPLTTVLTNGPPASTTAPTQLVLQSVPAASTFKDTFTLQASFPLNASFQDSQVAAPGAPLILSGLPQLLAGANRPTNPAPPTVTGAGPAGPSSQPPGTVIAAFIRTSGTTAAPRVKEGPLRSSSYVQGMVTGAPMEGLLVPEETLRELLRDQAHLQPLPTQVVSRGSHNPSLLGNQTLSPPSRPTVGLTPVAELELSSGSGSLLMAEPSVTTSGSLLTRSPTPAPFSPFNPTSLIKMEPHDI
Sequence of CRX (O43186 whole entry): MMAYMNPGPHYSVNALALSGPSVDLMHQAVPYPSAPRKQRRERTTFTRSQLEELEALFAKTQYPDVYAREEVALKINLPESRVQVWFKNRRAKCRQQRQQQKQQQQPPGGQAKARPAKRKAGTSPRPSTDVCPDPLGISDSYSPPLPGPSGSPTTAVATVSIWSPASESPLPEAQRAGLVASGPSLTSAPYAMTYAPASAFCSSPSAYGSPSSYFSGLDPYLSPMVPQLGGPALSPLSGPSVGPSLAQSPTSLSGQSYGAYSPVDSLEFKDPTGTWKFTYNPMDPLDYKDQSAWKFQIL
Sequence of ETV6 (P41212 whole entry): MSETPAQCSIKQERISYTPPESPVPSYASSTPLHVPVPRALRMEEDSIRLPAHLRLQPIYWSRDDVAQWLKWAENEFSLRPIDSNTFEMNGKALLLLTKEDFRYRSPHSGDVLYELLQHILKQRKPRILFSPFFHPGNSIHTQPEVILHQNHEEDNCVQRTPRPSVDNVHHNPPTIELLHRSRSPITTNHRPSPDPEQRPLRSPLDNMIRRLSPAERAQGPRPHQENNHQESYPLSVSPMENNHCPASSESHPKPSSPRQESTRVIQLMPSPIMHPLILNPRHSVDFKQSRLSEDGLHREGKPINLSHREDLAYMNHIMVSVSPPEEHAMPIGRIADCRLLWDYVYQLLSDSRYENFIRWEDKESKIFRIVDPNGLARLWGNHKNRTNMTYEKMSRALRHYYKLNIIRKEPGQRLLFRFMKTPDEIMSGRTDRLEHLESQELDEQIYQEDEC
Sequence of ETV1 (P50549 whole entry): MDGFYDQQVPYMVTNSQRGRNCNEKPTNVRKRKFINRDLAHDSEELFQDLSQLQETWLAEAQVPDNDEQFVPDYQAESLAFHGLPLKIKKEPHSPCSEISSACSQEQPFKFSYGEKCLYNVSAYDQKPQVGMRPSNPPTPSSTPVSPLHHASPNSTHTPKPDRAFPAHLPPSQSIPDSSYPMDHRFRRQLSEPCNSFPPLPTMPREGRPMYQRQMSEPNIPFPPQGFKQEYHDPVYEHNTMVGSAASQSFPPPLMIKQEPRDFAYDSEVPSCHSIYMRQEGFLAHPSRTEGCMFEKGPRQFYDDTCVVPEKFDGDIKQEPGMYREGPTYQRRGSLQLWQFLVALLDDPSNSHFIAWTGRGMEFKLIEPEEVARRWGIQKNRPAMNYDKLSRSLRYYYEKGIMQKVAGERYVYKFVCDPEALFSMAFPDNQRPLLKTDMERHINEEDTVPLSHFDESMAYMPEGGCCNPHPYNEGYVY

Take GCGATC: the binding signal with ELK1 is 1.08 fold enrichment (6-mer frequency, TF over GST control); with GABPA, 1.01 fold enrichment (6-mer frequency, TF over GST control); in the test with ELF1 it was 1.06 fold enrichment (6-mer frequency, TF over GST control); with HSF1 it was 1.02 fold enrichment (6-mer frequency, TF over GST control); in the test with ELK4, 1.13 fold enrichment (6-mer frequency, TF over GST control); with CRX, 1.03 fold enrichment (6-mer frequency, TF over GST control). Moreover, the binding signal with ETV1 was 1.03 fold enrichment (6-mer frequency, TF over GST control); in the test with ETV3L it was 1.03 fold enrichment (6-mer frequency, TF over GST control); in the test with SPDEF it was 1.04 fold enrichment (6-mer frequency, TF over GST control); in the test with ETV3 it was 1 fold enrichment (6-mer frequency, TF over GST control); with ETV6, 1 fold enrichment (6-mer frequency, TF over GST control).
For ACGAAG, the binding signal is 1.06 fold enrichment (6-mer frequency, TF over GST control) with HSF1; 1.01 fold enrichment (6-mer frequency, TF over GST control) with ELF4; 1.02 fold enrichment (6-mer frequency, TF over GST control) in the test with ERF; 1 fold enrichment (6-mer frequency, TF over GST control) with ETV3L; 1.07 fold enrichment (6-mer frequency, TF over GST control) with ETV7.
